We go through 94 molecules from PubChem BioAssay AID2069 (Sanford-Burnham Center for Chemical Genomics, 2009).

Molecules are shown by their SMILES. About 210 (18%) of roughly 1,200 compounds were called active. These entries were drawn from the full list. Values without a mark were called inactive. No stated cut-off is given here; in the data, active means inhibition above about 30%; inactive means the rest.

A short description of this test: fluorescence readout artefact check – biochemical, HTRF, uHTS, artefact control for SUMOylation inhibitor project, confirmation (AID 2069). As to conditions: HTRF interference counterscreen, at 35 µM, hits give high values. In general terms: In TR-FRET formats the signal depends on donor and acceptor labels being close together.
As a reminder, the inhibition is the relative decrease from the control value, in per cent. Take `COC(=O)c1cc(O)cc(OC)c1Oc1cc(C)cc(O)c1C(=O)O`: the inhibition was 11%.

With `Cc1ccc2c(SCC(=O)NCc3ccco3)nc(-c3ccc(F)cc3)nc2c1`, the inhibition was -4.7%.

Regarding `CCn1c(NC(=O)c2ccccc2)nc2ccccc21`, the inhibition was 1.3%.

Take `Nc1nnc(CC(=O)N/N=C/c2cc([N+](=O)[O-])cc(Br)c2O)s1`: the inhibition is 30% (active).

With `Cc1ccc(NC(=O)CN2C(=O)S/C(=C/c3ccc(-c4cc(C(=O)O)ccc4C)o3)C2=O)cc1C`, the inhibition is 37.2% (active).

Take `COCCCNC(=O)c1c(N)n(-c2ccccc2)c2nc3ccccc3nc12`: the inhibition is 33.6% (active).

As to `Cn1cccc1/C=N/NC(=O)c1sc2cc(Cl)ccc2c1Cl`, the inhibition was 15%.

Take `O=C1C=C(Nc2ccccc2)c2ccccc2C1=O`: the inhibition is -24.5%.

Turning to `COCCN(CCOC)c1nc(N)c2c(N)nc3c(c2c1C#N)CC(=O)N3Cc1ccc(Cl)cc1`, the inhibition was 27.9%.

Take `CCCCN1Cc2c(nc3cc(-c4ccco4)[nH]n3c2=O)C1=O`: the inhibition is 31.7% (active).

On to `Cc1oc2c(c(C)cc3oc(=O)c(CC(=O)N[C@H](C(=O)O)C(C)C)c(C)c32)c1C`, for which the inhibition is 56.9% (active).

As for `Fc1ccc(-c2ccnc3nc(N4CCOCC4)nn23)cc1`, the inhibition was 32.5% (active).

As to `Cn1cc2ccc(N)cc2n1`, the inhibition was 2.15%.

As to `CC(C)N(C(=O)Nc1ccc2nccnc2c1)C(C)C`, the inhibition was 31.1% (active).

For `S=c1[nH]nc(-c2cc(-c3ccccc3)n[nH]2)n1/N=C/c1cccc(Cl)c1`, the inhibition is -8.55%.

On to `Cc1nnc(Sc2cc(NCCCO)c([N+](=O)[O-])c3nonc23)s1`, for which the inhibition is -3.2%.

Consider `N#CC1=C(N)N2C(=C(C#N)C1c1ccc(Br)cc1)Nc1ccccc12` (centres undefined), for which the inhibition is 7.05%.

As for `CC(=O)c1sc2nc(CSc3nnnn3-c3ccccc3)[nH]c(=O)c2c1C`, the inhibition is 0.9%.

For `Cc1ncc(CO)c(/C=N/NC(=O)c2cc(O)c(O)c(O)c2)c1O`, the inhibition was 0.4%.

`O=C(Nc1ccc2nsnc2c1)N1CCCCC1`: the inhibition was 12.4%.

`Cc1c(CC(=O)O)c(=O)oc2c(C)c(OCc3ccc(F)cc3Cl)ccc12`: the inhibition was -7.8%.

For `CN(C)c1cc(N/N=C/c2ccc(Cl)cc2)nc(N(C)C)n1`, the inhibition is 7%.

`COc1cc(/C=C2\C(=O)N(c3ccccc3)N=C2C)ccc1Oc1ccc([N+](=O)[O-])cc1[N+](=O)[O-]`: the inhibition is 1.25%.

In the case of `NC(=O)N/N=C/c1ccc2cccc(OCc3ccccc3)c2n1`, the inhibition is 68.3% (active).

For `O=C(N/N=C/c1ccc(O)cc1O)C(=O)N/N=C/c1ccc(O)cc1O`, the inhibition was 63.6% (active).

Take `O=[N+]([O-])c1c(NCc2ccccc2)cc(N2CCc3ccccc3C2)c2nonc12`: the inhibition was 0.75%.

As to `COc1ccc(C(=O)Nc2nc3c(s2)Cc2cc(OC)ccc2-3)cc1`, the inhibition was 5.45%.

Turning to `c1ccc2c3c(cc(N4CCOCC4)c2c1)OC1(N2CCOCC2)CCCCC1O3` (centres undefined), the inhibition is 16%.

As to `COCCN=c1scc(-c2ccco2)n1/N=C/c1ccc(O)c(O)c1O`, the inhibition is -18.7%.

Consider `CCOc1cc2c(C#N)c(N3CCOCC3)nc(N)c2c(N)n1`, for which the inhibition is 51.2% (active).

Turning to `Cc1ccc(C(=O)O)cc1-c1ccc(/C=C2\SC(=O)N(CC(=O)Nc3ccc4c(c3)OCO4)C2=O)o1`, the inhibition was 23.6%.

In the case of `Cc1cc(=O)n2[nH]c(N)c(N=Nc3ccccc3F)c2n1`, the inhibition is -14.7%.

For `Cc1ccccc1S(=O)(=O)Nc1nc2ccccc2nc1N1CCc2ccccc2C1`, the inhibition was -3.1%.

In the case of `CCCCCn1c(NC(=O)c2ccco2)c(S(=O)(=O)c2ccc(C)cc2)c2nc3ccccc3nc21`, the inhibition is 6.85%.

Consider `CCOC(=O)c1c(C)oc2c1c(C=NCCO)c(O)c1ccccc12`, for which the inhibition was 5.4%.

In the case of `COc1cc(O)c(NC(C)=O)c2nonc12`, the inhibition is 6.2%.

For the molecule `COc1ccc(OC)c(/C=C2\S/C(=N/NC(=O)c3ccc4ccccc4c3)NC2=O)c1`, the inhibition is 8.75%.

In the case of `Nc1ccc(N2CCN(CCCCN3C(=O)C4CCCN4C3=O)CC2)cc1` (centres undefined), the inhibition was -7%.

As for `COc1ccc(S(=O)(=O)C(C#N)c2nc3ccccc3nc2N2CCCC(C)C2)cc1` (centres undefined), the inhibition is 13.2%.

`COc1cccc(/C=C2/SC(=S)N(CC(=O)NNC(=O)c3ccccc3O)C2=O)c1`: the inhibition is -13%.

`CCOc1ccc(C(Nc2cccnc2)c2cc(Cl)c3cccnc3c2O)cc1` (centres undefined): the inhibition was 14.3%.

As for `COc1ccc(-c2nc3c(c(SCC(=O)Nc4cccc(O)c4)n2)Cc2c(CO)cnc(C)c2O3)cc1`, the inhibition was -1.05%.

In the case of `CCCCCCCn1c(NC(=O)CC)nc2ccccc21`, the inhibition was 4.3%.

With `Nc1cccc2cnccc12`, the inhibition is 3.2%.

Consider `COc1ccc(/C=C/c2nnc(NC(=O)CSc3ccc(C)cc3)s2)cc1`, for which the inhibition is 9.65%.

For the molecule `Cc1c(C(=O)c2ccc(F)cc2F)c2ccccn2c1CCC#N`, the inhibition was 17.8%.

Regarding `CC(C)CC(=O)Nc1ccc2oc(-c3cccnc3)nc2c1`, the inhibition is 42.5% (active).

In the case of `CC(=O)Nc1ccc(NC2=C/C(=N/S(=O)(=O)c3cccs3)c3ccccc3C2=O)cc1`, the inhibition was -7.75%.

Take `COc1cccc(C(c2c(C)[nH]n(-c3ccccc3)c2=O)c2c(C)[nH]n(-c3ccccc3)c2=O)c1OC`: the inhibition was -27.4%.

For `CC1=CC(C)(C)N2C(=O)C(=Nc3ccc(O)cc3)c3cccc1c32`, the inhibition was -3.6%.

On to `Cc1c(C(=O)Nc2ccc(F)cc2)cn2c(nc3ccccc32)c1C#N`, for which the inhibition is 19.4%.

Consider `COc1ccc(C(=O)Nc2ccc(-c3nnn(CC(=O)NCc4ccco4)n3)cc2)cc1`, for which the inhibition is 26.7%.

Regarding `Cc1c(C(=O)O)c(C(=O)O)nc2ccc(N3CCOCC3)cc12`, the inhibition is 7.75%.

`Fc1ccc(-c2nc3cnccn3c2NC2CCCC2)cc1`: the inhibition was 57.9% (active).

With `O=S(=O)(Nc1cc2nc3ccccc3nc2n1Cc1ccccc1)c1ccc(Cl)cc1`, the inhibition was 24.5%.

With `O=C(/C=C/c1ccco1)NC(=S)Nc1ccc(O)c(-c2nc3ccccc3s2)c1`, the inhibition is 9.4%.

Consider `O=[N+]([O-])c1ccc(O)c(C=Nc2cccc3ncccc23)c1`, for which the inhibition was 4.3%.

For the molecule `O=[N+]([O-])c1ccc(-c2ccc(C=Nc3cccc4ccccc34)o2)cc1`, the inhibition is 11.9%.

Turning to `N#Cc1c(-c2cccc(Br)c2)cc(-c2ccco2)[nH]c1=O`, the inhibition was 31.6% (active).

Take `COc1ccc(/C=C2/C(=O)N(c3ccccc3)N=C2C)cc1OC`: the inhibition is -0.35%.

As to `COCCNC(=O)CCC1CCN(Cc2ccc(-c3ccccc3)cc2)CC1`, the inhibition is 65.5% (active).

In the case of `CCOC(=O)COc1nc(-c2ccco2)cc(-c2ccco2)c1C#N`, the inhibition is 22.2%.

As to `S=c1[nH]nc(-c2ccc(Cl)cc2)n1/N=C/C=C/c1ccco1`, the inhibition is -4.3%.

For `C=CCn1c(NS(=O)(=O)c2ccccc2)c(S(=O)(=O)c2ccc(C)cc2)c2nc3ccccc3nc21`, the inhibition was 23.6%.

For the molecule `Cc1ccc(S(=O)(=O)C(C#N)c2nc3ccccc3nc2N2CCCC2)cc1C` (centres undefined), the inhibition was -3.55%.

Regarding `O=C(COC(=O)c1cc(-c2cccs2)nc2ccccc12)NCc1ccco1`, the inhibition is 16.3%.

For `CCOc1cc(CNc2cccc3ccccc23)cc(Br)c1OCC(=O)NC(C)(C)C`, the inhibition was 12.7%.

`COc1ccc(-c2cc(=O)[nH][nH]2)cc1`: the inhibition was 2.7%.

As to `Fc1cccc(Cl)c1C1Nc2cccc3cccc(c23)N1`, the inhibition is -14.8%.

`COc1ccc(-c2nc3ccc([N+](=O)[O-])cc3[nH]2)cc1`: the inhibition was 23.2%.

`Cc1cc(=O)[nH]c(SCC(=O)c2ccc(O)c(O)c2)n1`: the inhibition was 7.45%.

In the case of `COc1ccc(CC2=C(O)c3ccccc3C(=O)C2=O)cc1`, the inhibition is -7.05%.

For the molecule `S=C(Nc1ccc2nc(-c3ccccn3)c(-c3ccccn3)nc2c1)N1CCOCC1`, the inhibition is 10.8%.

For the molecule `O=C1N/C(=N/N=C/c2ccccc2O)SC1Cc1ccc(F)cc1` (centres undefined), the inhibition is 64% (active).

In the case of `O=C(Cn1c2ccccc2c(=O)c2ccccc21)N/N=C/c1cc([N+](=O)[O-])ccc1N1CCCCCC1`, the inhibition was 10.9%.

For the molecule `N=C1S/C(=C\c2ccco2)C(=O)N1c1ccc2c(c1)OCO2`, the inhibition was 12.6%.

Consider `O=C(NNC(=O)c1sc2ccccc2c1Cl)Nc1ccc(Cl)cc1`, for which the inhibition was -5%.

For the molecule `Nc1nnc(-c2cc3c(ccc4ccccc43)oc2=O)s1`, the inhibition is 30.1% (active).

On to `S=c1[nH]nc(-c2ccncc2)n1/N=C/c1ccccc1Cl`, for which the inhibition was -1.75%.

In the case of `CC(C)(C)c1cc(=O)n(-c2ccccc2)[nH]1`, the inhibition was -0.65%.

Turning to `CCCCn1c(NC(=O)c2ccc(Br)o2)c(S(=O)(=O)c2ccccc2)c2nc3ccccc3nc21`, the inhibition is 1.65%.

On to `COC(=O)c1c(C)oc(C)c1S(=O)(=O)NC(C)(C)C`, for which the inhibition is 3.5%.

`Cc1oc2c(c(C)cc3oc(=O)c(CC(=O)N[C@@H](C)C(=O)O)c(C)c32)c1C`: the inhibition was 53.8% (active).

Take `Cc1c(CC(=O)N2CCN(C(=O)C3COc4ccccc4O3)CC2)c(=O)oc2c(C)c(O)ccc12` (centres undefined): the inhibition is 66.6% (active).

With `Cc1cc2c(NC(=O)Nc3ccc(C(C)(C)C)cc3)cccc2nn1`, the inhibition is 18.8%.

As to `CC(C)(C)OC(=O)c1c(N)n(CCCN2CCCC2=O)c2nc3ccccc3nc12`, the inhibition was 41.4% (active).

In the case of `CCOC(=O)Cn1c2ccc(OC)cc2c2nc3ccccc3nc21`, the inhibition was 53.6% (active).

In the case of `Cc1ccc(S(=O)(=O)n2ccc(OC(=O)c3cccs3)n2)cc1`, the inhibition is 0.25%.

As to `CCCCNC(=O)Oc1c(Br)cc2sc(=O)oc2c1Br`, the inhibition is 7.5%.

On to `Cc1[nH][nH]c(=O)c1C(c1c(C)[nH][nH]c1=O)c1cn(Cc2cccc3ccccc23)c2ccccc12`, for which the inhibition is -32.7%.

With `Cc1nn2cc(-c3ccccc3)nc2[nH]c1=O`, the inhibition was 62.4% (active).

As for `CCCC(=O)Nc1ccc2oc(-c3cncc(Br)c3)nc2c1`, the inhibition was 19.6%.

For the molecule `Cc1ccc(/C=C2\SC(=S)N(c3cccnc3)C2=O)o1`, the inhibition was 4.85%.

Turning to `COc1ccc(N2C3=C(CC4=C2CCCC4=O)C(=O)CCC3)cc1`, the inhibition was 18.1%.
